Data as given in PubChem BioAssay.
The source made the active and inactive calls. Unless noted, no rule for the calls is given here.

Assays:
[1] = compounds binding Alexa647 anti-His antibody – biochemical, small-molecule microarray, 635 nm fluorescence, artefact control for SMM control protein annotation, primary screen (AID 1128); details: higher = more signal;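 also: score merges feature fluorescence with signal-to-noise for each printed compound spot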
[2] = system: Human papillomavirus type 1a E7 protein (residues 1-88); experiment: HPV1a E7 small-molecule binders, primary screen, biochemical, small-molecule microarray, residues 1-88, 635 nm (AID 1129); details: small-molecule microarray binding, fluorescence 635 nm; higher = more signal
[3] = target: Focal adhesion kinase 1 (Homo sapiens) (UniProt Q05397); experiment: PTK2 protein binding on printed compound slides – biochemical, small-molecule microarray, 635/667 nm fluorescence, BSA, DTT, primary screen (AID 1130); details: 635 nm fluorescence, higher = more signal;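 also: composite of spot emission at 667 nm and signal to noise over triplicate slides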
[4] = system: Fibrinogen (Alexa647-labelled); experiment: Alexa647-fibrinogen binding to printed small molecules – biochemical, small-molecule microarray, 635/667 nm fluorescence, artefact control for SMM control-protein annotation, profiling panel (AID 1131); details: fibrinogen-A647 binding fluorescence, higher = more signal;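 also: z-score merges 667 nm fluorescence with per-spot signal-to-noise over triplicate slides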
[5] = target: Follistatin (Homo sapiens) (UniProt P19883); experiment: FST protein binding to printed compounds – biochemical, small-molecule microarray, 635/667 nm fluorescence, primary screen (AID 1132); details: 635 nm fluorescence, higher = more signal
[6] = target: Fibroblast growth factor 2 (Homo sapiens) (UniProt P09038); experiment: basic fibroblast growth factor binding to printed compounds – biochemical, small-molecule microarray, 635/667 nm fluorescence, primary screen (AID 1133); details: FGF2, fluorescence 635/667, higher = more signal
[7] = JC-1 mitochondrial potential readout, lung cancer cells – cell-based, A549, JC-1 fluorescence, basal, 24 h, 100 nL, profiling panel (AID 1138); details: higher = more signal;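 also: A549 lung adenocarcinoma cells under basal conditions with no added stimulus; test concentration not given here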
[8] = system: Lefty1; experiment: Lefty1 protein binding to printed compounds – biochemical, small-molecule microarray, 635/667 nm fluorescence, primary screen (AID 1139); details: fluorescence 635/667, higher = more signal
[9] = system: wheat germ agglutinin (Triticum aestivum), Alexa647-labelled; experiment: Alexa647-WGA lectin binding to printed small molecules – biochemical, small-molecule microarray, 635/667 nm fluorescence, artefact control for SMM control-protein annotation, profiling panel (AID 1140); details: WGA-A647 binding, 635 nm fluorescence, higher = more signal;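 also: score merges 667 nm feature emission with signal to noise over triplicate slides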
[10] = target: Luciferin 4-monooxygenase (Photinus pyralis) (UniProt P08659); experiment: inhibition of purified Photinus pyralis luciferase – biochemical, luminescence, purified enzyme, 2006 set, primary screen (AID 1141); details: purified firefly luciferase, SteadyGlo luminescence, 30 min; higher = more signal, called active from +8 up or from −8 down;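 also: cell-free assay with purified firefly luciferase at 100 ng per well in PBS; test concentration not given here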
[11] = system: Wnt5a (protein binding on small-molecule microarray); experiment: small molecules binding Wnt5a protein – biophysical, small-molecule microarray, 635/667 nm fluorescence, primary screen (AID 1142); details: 635 nm fluorescence, higher = more signal;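 also: fluorescence read at 667 nm with signal to noise per printed feature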
[12] = ATP-based viability of Huh7 replicon cells – cell-based, CellTiter-Glo luminescence, basal, 48 h, cytotoxicity control for HCV replication inhibitor project, primary screen (AID 1143); details: higher = more signal, called active from +8 up or from −8 down;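 also: Huh7 hepatoma cells carrying a hepatitis C replication reporter with no stimulus; test concentration not given here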
[13] = Pseudomonas biofilm growth suppression – PAO1 strain, BacTiter-Glo luminescence, LB-PBS, primary screen (AID 1144); details: P. aeruginosa PAO1 biofilm, 12 h, higher = more signal
[14] = basal CRE-LacZ reporter activity in PC12 – cell-based, unstimulated, primary screen (AID 1145); details: no forskolin, luminescence, 4.5 h, higher = more signal, called active from +8 up or from −8 down
[15] = forskolin-driven CRE-LacZ activity in PC12 – cell-based, CRE-LacZ reporter, forskolin-stimulated, primary screen (AID 1146); details: luminescence, 4.5 h, higher = more signal, called active from +8 up or from −8 down;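 also: PC12 cells with 6xCRE LacZ reporter stimulated by forskolin 10 µM; beta-galactosidase reporter signal reflecting CREB driven transcription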
[16] = target: Streptavidin (Streptomyces avidinii) (UniProt P22629); experiment: compounds binding control protein streptavidin – biophysical, small-molecule microarray, 635/667 nm fluorescence, artefact control for SMM compound annotation, primary screen (AID 1147); details: higher = more signal;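 also: signal reflects streptavidin binding to arrayed compounds as a control protein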
[17] = probe aInhba binding on compound microarray – biochemical, small-molecule microarray, 635/667 nm fluorescence, primary screen (AID 1148); details: higher = more signal;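 also: score merges 667nm spot fluorescence with signal-to-noise for antibody binding to printed compounds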
[18] = target: Torsin-1A (Homo sapiens) (UniProt O14656); experiment: TOR1A wild-type binding on microarray – cell lysate, small-molecule microarray, lysate, 635/667 nm, primary screen (AID 1149); details: COS7 hTOR1A-WT lysate, 635 nm fluorescence, higher = more signal
[19] = target: Torsin-1A (Homo sapiens) (UniProt O14656); experiment: torsin A mutant lysate binding on microarrays – cell lysate, small-molecule microarray, COS7 lysate, 635/667 nm fluorescence, primary screen (AID 1150); details: COS7 hTOR1A mutant lysate, 635 nm fluorescence, higher = more signal;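 also: score pools 667 nm emission and signal to noise measuring lysate protein binding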
[20] = system: Sonic hedgehog protein (Shh); experiment: Sonic hedgehog microarray binding compounds – biochemical, small-molecule microarray, 635/667 nm fluorescence, primary screen (AID 1151); details: 635 nm fluorescence, higher = more signal;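 also: Shh protein binding to compounds spotted on small-molecule microarray slides; score combines spot fluorescence intensity with signal-to-noise across triplicate slides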

Torsin-1A (Homo sapiens), sequence (O14656 whole entry, looked up): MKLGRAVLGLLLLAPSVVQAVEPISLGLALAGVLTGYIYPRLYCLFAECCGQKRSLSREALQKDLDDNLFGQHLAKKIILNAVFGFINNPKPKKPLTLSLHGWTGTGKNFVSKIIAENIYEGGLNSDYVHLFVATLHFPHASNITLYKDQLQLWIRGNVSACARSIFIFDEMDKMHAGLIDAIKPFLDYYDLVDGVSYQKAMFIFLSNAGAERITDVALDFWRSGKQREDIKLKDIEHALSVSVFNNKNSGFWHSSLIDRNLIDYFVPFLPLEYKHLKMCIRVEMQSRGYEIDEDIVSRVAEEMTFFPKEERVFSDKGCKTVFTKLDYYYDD
Luciferin 4-monooxygenase (Photinus pyralis), sequence (P08659 whole entry, looked up): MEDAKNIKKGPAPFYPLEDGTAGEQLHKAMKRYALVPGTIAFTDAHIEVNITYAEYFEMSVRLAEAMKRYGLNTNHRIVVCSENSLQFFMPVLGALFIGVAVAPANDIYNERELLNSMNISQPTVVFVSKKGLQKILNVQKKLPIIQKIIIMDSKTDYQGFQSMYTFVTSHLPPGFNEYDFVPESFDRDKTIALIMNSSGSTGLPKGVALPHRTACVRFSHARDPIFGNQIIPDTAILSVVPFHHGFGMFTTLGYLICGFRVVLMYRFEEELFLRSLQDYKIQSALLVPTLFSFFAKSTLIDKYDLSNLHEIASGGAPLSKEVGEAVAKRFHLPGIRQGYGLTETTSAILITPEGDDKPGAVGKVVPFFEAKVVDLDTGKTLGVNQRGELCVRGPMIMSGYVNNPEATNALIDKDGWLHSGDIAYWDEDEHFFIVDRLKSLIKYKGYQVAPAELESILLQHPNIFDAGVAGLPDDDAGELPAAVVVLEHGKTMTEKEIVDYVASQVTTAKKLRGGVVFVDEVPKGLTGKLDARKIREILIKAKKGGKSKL
Focal adhesion kinase 1 (Homo sapiens), sequence (Q05397 whole entry, looked up): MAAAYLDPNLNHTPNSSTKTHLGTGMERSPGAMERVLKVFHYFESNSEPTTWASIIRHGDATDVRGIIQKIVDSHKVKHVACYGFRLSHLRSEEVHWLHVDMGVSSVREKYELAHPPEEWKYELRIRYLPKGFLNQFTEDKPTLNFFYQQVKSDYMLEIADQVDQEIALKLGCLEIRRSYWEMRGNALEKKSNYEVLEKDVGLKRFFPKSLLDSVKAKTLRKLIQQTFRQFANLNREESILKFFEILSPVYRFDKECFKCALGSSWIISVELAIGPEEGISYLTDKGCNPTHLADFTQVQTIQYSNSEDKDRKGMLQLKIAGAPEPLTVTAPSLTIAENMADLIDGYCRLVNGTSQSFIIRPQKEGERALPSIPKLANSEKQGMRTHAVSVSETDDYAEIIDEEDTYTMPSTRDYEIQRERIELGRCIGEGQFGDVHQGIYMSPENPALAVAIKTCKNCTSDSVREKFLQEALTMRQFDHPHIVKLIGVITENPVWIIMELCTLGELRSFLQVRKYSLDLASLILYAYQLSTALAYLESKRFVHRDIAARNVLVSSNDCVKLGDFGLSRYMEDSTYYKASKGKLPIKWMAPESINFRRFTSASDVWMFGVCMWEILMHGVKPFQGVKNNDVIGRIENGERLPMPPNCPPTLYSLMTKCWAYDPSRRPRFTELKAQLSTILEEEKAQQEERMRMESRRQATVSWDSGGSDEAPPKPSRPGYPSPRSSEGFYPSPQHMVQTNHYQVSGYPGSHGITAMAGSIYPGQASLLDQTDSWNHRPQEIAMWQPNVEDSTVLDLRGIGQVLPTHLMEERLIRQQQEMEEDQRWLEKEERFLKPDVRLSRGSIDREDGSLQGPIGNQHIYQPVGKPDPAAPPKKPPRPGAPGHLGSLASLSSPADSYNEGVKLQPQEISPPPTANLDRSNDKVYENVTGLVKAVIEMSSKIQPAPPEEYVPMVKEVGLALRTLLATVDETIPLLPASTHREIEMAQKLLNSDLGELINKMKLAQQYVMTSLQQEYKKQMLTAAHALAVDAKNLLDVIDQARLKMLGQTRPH
Follistatin (Homo sapiens), sequence (P19883 whole entry, looked up): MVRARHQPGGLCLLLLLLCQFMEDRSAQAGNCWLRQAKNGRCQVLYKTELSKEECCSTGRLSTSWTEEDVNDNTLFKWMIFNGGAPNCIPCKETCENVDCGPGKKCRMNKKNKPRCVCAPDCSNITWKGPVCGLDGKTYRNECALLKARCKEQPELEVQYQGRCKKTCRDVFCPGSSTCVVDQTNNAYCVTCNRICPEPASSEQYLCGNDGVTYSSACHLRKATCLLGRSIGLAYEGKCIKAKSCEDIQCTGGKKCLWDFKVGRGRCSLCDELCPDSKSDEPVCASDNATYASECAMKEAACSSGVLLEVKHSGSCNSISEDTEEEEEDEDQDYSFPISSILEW
Streptavidin (Streptomyces avidinii), sequence (P22629 whole entry, looked up): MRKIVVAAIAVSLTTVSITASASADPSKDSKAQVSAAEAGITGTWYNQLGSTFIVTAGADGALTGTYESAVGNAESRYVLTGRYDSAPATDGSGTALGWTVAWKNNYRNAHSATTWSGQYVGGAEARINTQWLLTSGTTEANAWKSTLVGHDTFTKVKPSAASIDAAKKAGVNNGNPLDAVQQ
Fibroblast growth factor 2 (Homo sapiens), sequence (P09038 whole entry, looked up): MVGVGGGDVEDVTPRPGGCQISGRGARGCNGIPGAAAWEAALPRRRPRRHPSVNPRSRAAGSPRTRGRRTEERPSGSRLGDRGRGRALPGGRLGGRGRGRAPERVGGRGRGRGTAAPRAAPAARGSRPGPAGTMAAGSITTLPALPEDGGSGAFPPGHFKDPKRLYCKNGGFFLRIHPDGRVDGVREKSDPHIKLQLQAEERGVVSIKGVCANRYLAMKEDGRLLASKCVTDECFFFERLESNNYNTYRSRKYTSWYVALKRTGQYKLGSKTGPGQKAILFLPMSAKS

Row | Compound | composite z-score [1] | composite z-score [2] | composite z-score [3] | composite z-score [4] | composite z-score [5] | composite z-score [6] | z-score [7] | composite z-score [8] | composite z-score [9] | z-score [10] | composite z-score [11] | z-score [12] | z-score [13] | z-score [14] | z-score [15] | composite z-score [16] | composite z-score [17] | composite z-score [18] | composite z-score [19] | composite z-score [20]
1 | O=C(NCC(F)(F)F)[C@@H]1c2ccccc2C(=O)N(Cc2ccccc2C(F)(F)F)[C@H]1c1ccc(CO)cc1 | 0.219 | -0.479 | -0.335 | -1.14 | 0.706 | 0.548 | 0.0955 | -0.569 | -0.885 | 0.461 (inactive) | 0.38 | -0.325 (inactive) | 0.266 (inactive) | -0.295 (inactive) | 1.02 (inactive) | -0.631 | 0.0906 | 0.702 | -0.274 | 0.0223
2 | CC(C)(C)OC(=O)CC[C@@]1(C(=O)NCc2ccccc2)N=C(c2ccc(OCCCO)cc2)O[C@@H]1c1ccccc1N=[N+]=[N-] | 1.63 | 1.25 | 1.22 | 0.951 | 1.39 | 1.58 | -1.16 | 0.432 | 1.07 | -11 (active) | 0.717 | -2.53 (inactive) | 0.014 (inactive) | 1.73 (inactive) | -0.947 (inactive) | 1.8 | 0.0839 | -0.183 | 1.33 | 0.101
